# Reference: publication PMC12136788
# Changes are numbered by the printed parent chain. Over roughly 24,000 sequences, “enrichment r” has its median near 0.99; the highest 2% begin near 3.7. Shown is part of a subset that was picked to be rich in the highest values.
# T1: UNK ZnF1-3 (human, UniProt Q9C0B0 31-174)
# T1 sequence: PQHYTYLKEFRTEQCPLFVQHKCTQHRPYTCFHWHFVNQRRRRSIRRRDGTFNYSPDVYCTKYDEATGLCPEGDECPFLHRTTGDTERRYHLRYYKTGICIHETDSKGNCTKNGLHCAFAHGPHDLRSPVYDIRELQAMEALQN
# B1: chr5:145543945:145543946:-_ENSG00000133706_ENST00000545646|hu_hu|hu_hu_hu_mus_True|58_98 (ssRNA)
# RNA: GGGAGUUCUACAGUCCGACGAUCCUGAACGGCCAGUGGCGGGAAAUAAUCAAGCCAGUGCUCUGCUUCAGAAAACUUUACUAUCUCGUCAUCAGAGAGCCCAAGGGAUUUCAUAAUGUCCCACUGGUACUUAGAAGAUCCUGCCAACAGAGGAUUGAGCAUCA
# B2: chrX:20248820:20248821:+_ENSMUSG00000001924_ENSMUST00000001989|mus_mus|mus_mus_mus_hu_True|78_78 (ssRNA)
# RNA: GGGAGUUCUACAGUCCGACGAUCGGCGAAGUCCGUCACCACAAAGUCAGGUUCUGCCAGUGAUGCUACCAAGGAUUUAAAGCUAAUCUUCUUAGGUACUUUGACCUGACUGACGAUGCCUCCACGGAUGUAGUCGGAGAAGUUCAACAGAGGAUUGAGCAUCA
# B3: chr1:66480114:66480115:+_ENSMUSG00000015222_ENSMUST00000024639|mus_hu|mus_mus_mus_hu_True|28_28 (ssRNA)
# RNA: GGGAGUUCUACAGUCCGACGAUCUGGCCUGUGGCGGAUGUUCUUCAGAGAGCCACAUUUGGAUGUCACAUGGCUUAGGUCUAUUUUCUUGGUAACAAUUUGUACCUGACCCCCCUUAGGCUGGUAUUUGAUGUUGUCUGUUGACAACAGAGGAUUGAGCAUCA
# B4: chrX:100668055:100668056:+_ENSG00000126945_ENST00000316594|hu_mus|FALSE|FALSE (ssRNA)
# RNA: GGGAGUUCUACAGUCCGACGAUCGAGCUCUACAUAGCUAUGAUCAUAAGCUCCUCCACUUGUCCCUGCGGUAGAAUUCAAGAAGAGCUCCACAUAUCUGUGUUGCAUAUUUGCUUUAUCUUUUGCCAUAGCUGCCACAGCGUCCAACAGAGGAUUGAGCAUCA
# B5: chr12:118471567:118471568:-_ENSG00000176871_ENST00000315436|hu_hu|motif|central (ssRNA)
# RNA: GGGAGUUCUACAGUCCGACGAUCGCACUUGGCCAACAUCGAAGCAACUCUGACCACAGCAGGAGAGAACUUGAACCAAUGCGGCCACUGCAUCAGAAACACAAGGAUAGGUACUAGGCAGAAGCCAUCGUUCCCAGCGGAGGGCAACAGAGGAUUGAGCAUCA
# B6: chr5:128448638:128448639:+_ENSG00000066583_ENST00000173527|hu_mus|hu_hu_hu_mus_False|18_48 (ssRNA)
# RNA: GGGAGUUCUACAGUCCGACGAUCGGCACUCGCCUUAAUUAGGUUCUGAAUUUCCUUGAACUUCGGGUGGUCUUUGUCAGCCACCAGCUGAAGCAGAACAGCCUCACUAGUGGUCACUAUGAUCCCGGUGCGGGCAAGACGCUCCAACAGAGGAUUGAGCAUCA
# B7: chr16:68260615:68260616:+_ENSG00000072736_ENST00000346183|hu_hu|FALSE|FALSE (ssRNA)
# RNA: GGGAGUUCUACAGUCCGACGAUCGAAACAAGAGAGCCUGCUGCAUUCACACUCAAAGCACCCAUCAUAUAAAAGUAUCCUAGUUAAAUAUAAAAAGCAAAGUUCAUUUCCCCAAAGCUCAAACAGCCUAUGCUGCUCCUGUUCCAACAGAGGAUUGAGCAUCA
# B8: chr1:157160411:157160412:-_ENSMUSG00000026469_ENSMUST00000027741|mus_mus|FALSE|FALSE (ssRNA)
# RNA: GGGAGUUCUACAGUCCGACGAUCGAAUUCAAUCAGAAGAAAGCCACCCCGAUAGAUUCUUAUCAAGGGCCAUACAGUUCUAUCUGUUUCAAGUUUAAAUACAGCUGCAAACACAAGGGUAAUAUUCAGCACAAUGAAUAUUCCCAACAGAGGAUUGAGCAUCA
# B9: chr1:157160411:157160412:-_ENSMUSG00000026469_ENSMUST00000027741|mus_mus|motif|central (ssRNA)
# RNA: B8 RNA with U80G, A81G
# B10: chr15:103023242:103023243:-_ENSMUSG00000009575_ENSMUST00000118152|mus_mus|FALSE|FALSE (ssRNA)
# RNA: GGGAGUUCUACAGUCCGACGAUCAACUAGCAGCAUUGAUGAGGGGUUAAGGGAUUGGGGACAGAAACUCACCAAGGUCACUAAGUACUUCCAAACUUGGAAGUAGCUCAGUGAGGGCUAAAAAAACUUCGACUGAAGGUAUCCCAACAGAGGAUUGAGCAUCA
# B11: chr14:67424093:67424094:-_ENSMUSG00000022048_ENSMUST00000022629|mus_mus|FALSE|FALSE (ssRNA)
# RNA: GGGAGUUCUACAGUCCGACGAUCGGAGACCGAGUGCAGGGGGCCCAAGAGGAAGCCCCAGGAACUGGCUGCCCACAGCAACUAUCACAGGCUCUUUAAAAAAAAAAAAAAUGGAAGAAAGGAAGUCUCAGAAUGUCCUCAGGUCAACAGAGGAUUGAGCAUCA
# B12: chr17:35975164:35975165:-_ENSMUSG00000001525_ENSMUST00000001566|mus_hu|FALSE|FALSE (ssRNA)
# RNA: GGGAGUUCUACAGUCCGACGAUCGGAAUGCGCCCCAGAGGCUGGAGCAGCGAGGUGCAAACGCGACGGCAGGAAGGUUCUGAGAGGGAGAAAGGAGAGGGGAGGGCGCGGAGGGAAAGCAGGCUGGGCGGGGCGCGCGUGCGCCAACAGAGGAUUGAGCAUCA
# B13: chr1:26230221:26230222:-_ENSG00000117632_ENST00000374291|hu_mus|FALSE|FALSE (ssRNA)
# RNA: GGGAGUUCUACAGUCCGACGAUCCUGGAUUUCCUCCAGGGAAAGGUCCUUCUUCUUUGGGGGGGAAAGGGGGAAAUCGGGGACAGAUUCUUUUGACCGAGGGCUGAGAAUCAGCUCAAAAGCCUGGCCUGAAGCGCGCUUCUCCAACAGAGGAUUGAGCAUCA
# B14: chr5:145543945:145543946:-_ENSG00000133706_ENST00000545646|hu_hu|hu_hu_hu_mus_True|48_48 (ssRNA)
# RNA: B1 RNA with C39U, U78C, C84G, G87U, G96C
# B15: chr14:67424093:67424094:-_ENSMUSG00000022048_ENSMUST00000022629|mus_mus|motif|central (ssRNA)
# RNA: B11 RNA with U82G, A83G
# B16: 72187872_72187992_6815_3pUTR_ENSG00000148730_ENST00000373218|human|control|control (ssRNA)
# RNA: GGGAGUUCUACAGUCCGACGAUCGAGUGUCCUCUGGGCUCUUCAAGACACCUUCUUUAAGGUUUACCCCUGGAGUAGCAGAGGGUCUCCUCACCCAGGUGGAAAGAGAUGGGCUCCAUCUGCAGAUGAAGGAAAGGCACUGGCCAACAGAGGAUUGAGCAUCA
# B17: chr10:70525781:70525782:+_ENSG00000060339_ENST00000535016|hu_hu|motif|central (ssRNA)
# RNA: GGGAGUUCUACAGUCCGACGAUCUGAAUGUUCUUUAUUAUCCUCUAAUCUGUAGUCCAAUAGGACACUCAAAGACAUGAUGCGGCAAUCAAACUUGCCACUUUUUGCAGCCCAAUUUGGAUGUACAAUGAUGGCCGGUUCAUCCAACAGAGGAUUGAGCAUCA
# B18: chr20:57415074:57415075:+_ENSG00000087460_ENST00000313949|hu_hu|motif|central (ssRNA)
# RNA: GGGAGUUCUACAGUCCGACGAUCUCUGCAGAGAGUGGCUCCGAAGCACAUUGGCUGCUGGAGCCGGGAAAGGUACACCCGGUGAGGUGAGAAGCUGGCCCGGAGGUCCCAGCCUCACCUCCUUGUGAGGAGAAAAAGGGAAGCCAACAGAGGAUUGAGCAUCA
# B19: chr17:23874276:23874277:-_ENSMUSG00000023909_ENSMUST00000024702|mus_hu|FALSE|FALSE (ssRNA)
# RNA: GGGAGUUCUACAGUCCGACGAUCUCUAACCCCACAGGUCACAGAGGGUAAAGAGGUCCCAAGAGGGAAAGGUUUCCUUCCAGCUGACACAGUAAAAUAGGAGCUUGGAGGGAAAAGGCAGGGAAGGAAGUUGGAGCGCCACGGCAACAGAGGAUUGAGCAUCA
# B20: chr1:220276048:220276049:+_ENSG00000067704_ENST00000302637|hu_hu|hu_hu_hu_mus_True|1_108 (ssRNA)
# RNA: GGGAGUUCUACAGUCCGACGAUCGCAAACAGCUUCAUUGGCGGGAAUUGUCCAAGGCUGGGUGGUCCAAACUAAAACGCUAACAGGGGAUGAGGCAUCUGUAAGAGACUCCAACUUCGGAGGAGGUCUCAGGAGGGGAAAUUUCAACAGAGGAUUGAGCAUCA
# B21: chr17:23874276:23874277:-_ENSMUSG00000023909_ENSMUST00000024702|mus_mus|FALSE|FALSE (ssRNA)
# RNA: GGGAGUUCUACAGUCCGACGAUCAGAGACUCUCACAGGUUAAACAGGGUAAAUUGGGAAAAAAAAAAAUGGUUUCCUUCUAAUGACAGCAAAACAAUGCCCAGGAGGGAAGAUGGCAAGGAAAGUGGAAGCUGGGGUUUGAAGCAACAGAGGAUUGAGCAUCA
# B22: chr17:23874276:23874277:-_ENSMUSG00000023909_ENSMUST00000024702|mus_mus|motif|central (ssRNA)
# RNA: B21 RNA with U80G, A81G
# B23: chr18:38611996:38611997:+_ENSMUSG00000024425_ENSMUST00000025293|mus_mus|FALSE|FALSE (ssRNA)
# RNA: GGGAGUUCUACAGUCCGACGAUCAAGACCAAAUCCUGAGAUGGCCCCAUACCUUCCCGCAGCUGAGGUGGUCAGGCAAAAAGACAAGAAAAACCCAAUCCAGUUGAAGAGGAAUGCCAUGAAAAAAGUUAACAUAAAAAUCCCCAACAGAGGAUUGAGCAUCA
# B24: chrX:7396663:7396664:+_ENSMUSG00000031153_ENSMUST00000132456|mus_mus|motif|central (ssRNA)
# RNA: GGGAGUUCUACAGUCCGACGAUCGCAAGGGCAUACAUGGAUGGAUCAGUGGGCAGAGGGACAGAUGGCAGACUGAUGGGCGGACCUGGGAAGUUGAUUGGAGGGUAAAAGAGGUGAACACAAAAGGGCGGUAGAUGACUGGAACAACAGAGGAUUGAGCAUCA
# Target: T1, UNK ZnF1-3
# Experiment: nsRBNS (natural sequence RNA bind-n-seq); RBNS binding buffer (assumed for nsRBNS): 25 mM Tris pH 7.5, 150 mM KCl, 3 mM MgCl2, 0.01% Triton X-100, 500 ug/ml BSA, 20 U/ml SUPERase-In, 4 C; UNK is unkempt and MSI1 is Musashi-1; names of the RNAs are library labels; protein concentration not given here; high values mean tight binding
row,Binder,binding signal [enrichment R]
1,B1,1.23
2,B2,0.842
3,B3,0.629
4,B4,1
5,B5,1.61
6,B6,0.517
7,B7,4.02
8,B8,0.961
9,B9,0.944
10,B10,1.71
11,B11,3.82
12,B12,2.69
13,B13,0.676
14,B14,1.07
15,B15,4.34
16,B16,1.96
17,B17,0.442
18,B18,0.876
19,B19,1.43
20,B20,1.61
21,B21,4.07
22,B22,4.06
23,B23,2.06
24,B24,2.58
